In PubChem BioAssay (NCATS):
Results filed as inconclusive are left out. Calls of active or inactive are those of the source. Calls follow the shape of the dose curve; as a rule, active = well fitted curve in the direction sought with a large enough effect; inconclusive = small, poorly fitted or top-dose-only effect, or another doubt; inactive = no such curve, though single readings can be large; an effect the other way counts as inactive or inconclusive.

Experiments:
[1] = Quantitative High-Throughput drug screen in 47 multiple myeloma cell lines against the NCATS MIPE library collection: INA6_PLB cell viability assay (AID 1918965; also: nearly all actives have a fitted effect of over 55% in size)
Outline: (§1)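 qHTS of the MIPE 4.0 collection: 500 myeloma cells/well, 48 h drug exposure at 37C in 5% CO2, then CellTiter-Glo for 5 min at room temperature before luminescence reading.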

[2] = Quantitative High-Throughput drug screen in 47 multiple myeloma cell lines against the NCATS MIPE library collection: JJN3_DSMZ cell viability assay (AID 1918966; also: nearly all actives have a fitted effect of over 50% in size)
Outline: (§2)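 We plated 500 myeloma cells per well, pinned in MIPE 4.0 compounds, and incubated for 48 hours at 37C. ATP was then quantified with CellTiter-Glo, with DMSO and media-only wells defining 100% and 0%.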

[3] = Quantitative High-Throughput drug screen in 47 multiple myeloma cell lines against the NCATS MIPE library collection: H1112_PLB cell viability assay (AID 1918967; also: nearly all actives have a fitted effect of over 30% in size)
Outline: as §2

[4] = Quantitative High-Throughput drug screen in 47 multiple myeloma cell lines against the NCATS MIPE library collection: Karpas25_ECACC cell viability assay (AID 1918968; also: nearly all actives have a fitted effect of over 35% in size)
Outline: as §2

[5] = Quantitative High-Throughput drug screen in 47 multiple myeloma cell lines against the NCATS MIPE library collection: KMS12BM_JCRB cell viability assay (AID 1918971); also: nearly all actives have a fitted effect of over 35% in size
Outline: (§3)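 Myeloma cells (500 per well) were exposed to MIPE 4.0 compounds by pin transfer and incubated 48 hours at 37C, 5% CO2. Viability was read as ATP by CellTiter-Glo luminescence, normalised to DMSO (100%) and media-only (0%) wells.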

[6] = Quantitative High-Throughput drug screen in 47 multiple myeloma cell lines against the NCATS MIPE library collection: KMS12PE_JCRB cell viability assay (AID 1918972); also: nearly all actives have a fitted effect of over 30% in size
Outline: as §1

[7] = Quantitative High-Throughput drug screen in 47 multiple myeloma cell lines against the NCATS MIPE library collection: KMS20_JCRB cell viability assay (AID 1918973); also: nearly all actives have a fitted effect of over 45% in size
Outline: as §2

[8] = Quantitative High-Throughput drug screen in 47 multiple myeloma cell lines against the NCATS MIPE library collection: KMS26_JCRB cell viability assay (AID 1918975); also: nearly all actives have a fitted effect of over 45% in size
Outline: as §3

[9] = Quantitative High-Throughput drug screen in 47 multiple myeloma cell lines against the NCATS MIPE library collection: MOLP8_DSMZ cell viability assay (AID 1918977); also: nearly all actives have a fitted effect of over 45% in size
Outline: (§4)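 Viability after 48 h drug exposure was measured as ATP-dependent luminescence. Cells, 500 per well, sat at 37 °C under 5% CO2; DMSO wells set 100%, media-only wells 0%.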

[10] = Quantitative High-Throughput drug screen in 47 multiple myeloma cell lines against the NCATS MIPE library collection: NCIH929_DSMZ cell viability assay (AID 1918978); also: nearly all actives have a fitted effect of over 35% in size
Outline: as §4

[11] = Quantitative High-Throughput drug screen in 47 multiple myeloma cell lines against the NCATS MIPE library collection: MM1R_ATCC cell viability assay (AID 1918981); also: nearly all actives have a fitted effect of over 35% in size
Outline: as §4

[12] = Quantitative High-Throughput drug screen in 47 multiple myeloma cell lines against the NCATS MIPE library collection: KMS28PE_JCRB cell viability assay (AID 1918983); also: nearly all actives have a fitted effect of over 35% in size
Outline: as §4

[13] = Quantitative High-Throughput drug screen in 47 multiple myeloma cell lines against the NCATS MIPE library collection: MMM1_PLB cell viability assay (AID 1918976); also: nearly all actives have a fitted effect of over 35% in size
Outline: as §4

[14] = Quantitative High-Throughput drug screen in 47 multiple myeloma cell lines against the NCATS MIPE library collection: OCIMY1_PLB cell viability assay (AID 1918979); also: nearly all actives have a fitted effect of over 35% in size
Outline: as §4

[15] = Quantitative High-Throughput drug screen in 47 multiple myeloma cell lines against the NCATS MIPE library collection: MM1S_ATCC cell viability assay (AID 1918980); also: nearly all actives have a fitted effect of over 45% in size
Outline: as §4

[16] = Quantitative High-Throughput drug screen in 47 multiple myeloma cell lines against the NCATS MIPE library collection: LP1_DSMZ cell viability assay (AID 1918982); also: nearly all actives have a fitted effect of over 35% in size
Outline: as §4

[17] = Quantitative High-Throughput drug screen in 47 multiple myeloma cell lines against the NCATS MIPE library collection: L363_DSMZ cell viability assay (AID 1918984); also: nearly all actives have a fitted effect of over 40% in size
Outline: as §4

[18] = Quantitative High-Throughput drug screen in 47 multiple myeloma cell lines against the NCATS MIPE library collection: KMS34_JCRB cell viability assay (AID 1918985); also: nearly all actives have a fitted effect of over 40% in size
Outline: as §4

[19] = Quantitative High-Throughput drug screen in 47 multiple myeloma cell lines against the NCATS MIPE library collection: KMS21BM_JCRB cell viability assay (AID 1918974); details: ATP luminescence, 48 h; viability: at 45.8 µM (top of the series)
Outline: as §2
Potency is read from the fitted curve at half-maximal effect.

Structure (SMILES)	Potency [1]	Potency [2]	Potency [3]	Potency [4]	Potency [5]	Potency [6]	Potency [7]	Potency [8]	Potency [9]	Potency [10]	Potency [11]	Potency [12]	Potency [13]	Potency [14]	Potency [15]	Potency [16]	Potency [17]	Potency [18]	Potency [19]
C=C(C)[C@@H]1CC[C@]2(C)CC[C@]3(C)[C@H](CC[C@@H]4[C@@]5(C)CC[C@H](O)C(C)(C)[C@H]5CC[C@]43C)[C@@H]12	inactive	inactive	inactive	inactive	inactive	inactive	inactive	inactive	inactive	inactive	inactive	inactive							
COC1=C2C[C@@H](C)C[C@H](OC)[C@@H](O)[C@@H](C)C=C(C)[C@H](OC(N)=O)[C@@H](OC)C=CC=C(C)C(=O)NC(=CC1=O)C2=O	148 nM (active)	0.0662 µM (active)	1.87 µM (active)	118 nM (active)	0.118 µM (active)			0.0526 µM (active)		0.118 µM (active)	0.0372 µM (active)	0.132 µM (active)	1.05 µM (active)	0.166 µM (active)	0.059 µM (active)	1.18 µM (active)	7.43 µM (active)	0.166 µM (active)	
CC(C)(O)[C@H]1CC[C@@](C)([C@H]2[C@@H](O)C[C@@]3(C)[C@@H]4C[C@H](O[C@@H]5O[C@H](CO)[C@@H](O)[C@H](O)[C@@H]5O)[C@H]5C(C)(C)[C@@H](O[C@@H]6OC[C@@H](O)[C@H](O)[C@@H]6O)CC[C@@]56C[C@@]46CC[C@]23C)O1	inactive	0.418 µM (active)	inactive	inactive			inactive	inactive	inactive		inactive	inactive		inactive		inactive		inactive	
CC(=O)[C@]1(O)Cc2c(O)c3c(c(O)c2[C@@H](O[C@H]2C[C@H](N)[C@@H](O)[C@H](C)O2)C1)C(=O)c1ccccc1C3=O	93.5 nM (active)	0.209 µM (active)	0.187 µM (active)	148 nM (active)	0.235 µM (active)	2.09 µM (active)	0.105 µM (active)	0.264 µM (active)	0.132 µM (active)		0.0526 µM (active)	0.187 µM (active)	0.148 µM (active)	0.743 µM (active)	0.0166 µM (active)	1.32 µM (active)	1.32 µM (active)	0.235 µM (active)	
CCOC(=O)N1CCN([N+]([O-])=NOc2ccc([N+](=O)[O-])cc2[N+](=O)[O-])CC1	2960 nM (active)	2.64 µM (active)	1.18 µM (active)	469 nM (active)	1.48 µM (active)	8.33 µM (active)	1.18 µM (active)	0.833 µM (active)	2.35 µM (active)		1.18 µM (active)	1.32 µM (active)	3.72 µM (active)	7.43 µM (active)	1.87 µM (active)	2.64 µM (active)			
C[C@H](NCc1ccc2c(c1)nc(NC(=O)c1ccc(-c3cn[nH]c3)s1)n2CCc1ccccc1)C(C)(C)C	833 nM (active)	1.18 µM (active)	1.66 µM (active)	1480 nM (active)	2.35 µM (active)	0.743 µM (active)	0.935 µM (active)	1.87 µM (active)		1.05 µM (active)	1.66 µM (active)	2.35 µM (active)	2.35 µM (active)	1.87 µM (active)	1.66 µM (active)	1.05 µM (active)	0.469 µM (active)	1.05 µM (active)	
C[C@H]1[C@@H](OC(=O)CCC(=O)O)O[C@@H]2O[C@@]3(C)CC[C@@H]4[C@H](C)CC[C@@H]1[C@@]24OO3	2640 nM (active)	1.48 µM (active)	16.6 µM (active)	2350 nM (active)	5.26 µM (active)	1.05 µM (active)		14.8 µM (active)		2.64 µM (active)	14.8 µM (active)	5.26 µM (active)	5.9 µM (active)	14.8 µM (active)	18.7 µM (active)			1.32 µM (active)	
COc1cc(C=CC(=O)CC(=O)C=Cc2ccc(O)c(OC)c2)ccc1O	1520 nM (active)	13.6 µM (active)	6.79 µM (active)	960 nM (active)	19.1 µM (active)	7.62 µM (active)	6.05 µM (active)	48.1 µM (active)	9.59 µM (active)	3.4 µM (active)	7.62 µM (active)	17.1 µM (active)	38.2 µM (active)	21.5 µM (active)	27 µM (active)	30.3 µM (active)	3.03 µM (active)	6.79 µM (active)	
Cc1cnc(NC(=O)Nc2cc(Br)c(C)cc2OC[C@@H]2CNCCO2)cn1	469 nM (active)	18.7 µM (active)	5.9 µM (active)	16600 nM (active)	9.35 µM (active)	0.833 µM (active)	5.26 µM (active)	16.6 µM (active)	4.69 µM (active)	7.43 µM (active)	0.743 µM (active)	13.2 µM (active)	18.7 µM (active)		0.662 µM (active)			3.32 µM (active)	
O=C(C=CC#Cc1cccc(NS(=O)(=O)c2ccccc2)c1)NO	743 nM (active)	2.35 µM (active)	2.96 µM (active)	833 nM (active)	1.48 µM (active)	1.18 µM (active)		3.32 µM (active)	0.935 µM (active)	1.18 µM (active)	1.48 µM (active)	1.87 µM (active)		2.96 µM (active)	1.87 µM (active)			0.935 µM (active)	
CCCCCCCCCCCC(CC1OC(=O)C1CCCCCC)OC(=O)C(CC(C)C)NC=O (stereo unspecified)	332 nM (active)	23.5 µM (active)	inactive	inactive	20.9 µM (active)		0.0042 µM (active)			inactive		26.4 µM (active)	20.9 µM (active)	inactive	inactive		inactive		
NC(=O)Nc1cc(-c2ccc(CN3CCOCC3)cc2)sc1C(N)=O	1050 nM (active)	1.18 µM (active)	5.26 µM (active)	1320 nM (active)	20.9 µM (active)	1.18 µM (active)		23.5 µM (active)	14.8 µM (active)	2.64 µM (active)	20.9 µM (active)	18.7 µM (active)	6.62 µM (active)		16.6 µM (active)		5.9 µM (active)	4.18 µM (active)	1.32 µM (active)
CN(C)c1ccc2cc(C(=O)N[C@@H](CCCN=C(N)CCl)C(=O)NCc3ccccc3)ccc2c1	9350 nM (active)	1.05 µM (active)	20.9 µM (active)	13200 nM (active)	11.8 µM (active)	7.43 µM (active)		6.62 µM (active)	9.35 µM (active)	16.6 µM (active)	4.69 µM (active)	11.8 µM (active)	18.7 µM (active)		1.18 µM (active)		6.62 µM (active)		
CCc1c(O)cc(O)c(C(=O)c2ccc(OCCN3CCOCC3)c(OC)c2)c1CC(=O)N(CCOC)CCOC	590 nM (active)	0.935 µM (active)	14.8 µM (active)	526 nM (active)	1.05 µM (active)		0.526 µM (active)	0.833 µM (active)	0.662 µM (active)	1.05 µM (active)	1.18 µM (active)	1.18 µM (active)		16.6 µM (active)	1.48 µM (active)			1.66 µM (active)	
COc1cc(O)c2c(c1)C1OC1C[C@H](O)[C@H](O)C(=O)C=CC[C@H](C)OC2=O (stereo partly specified)	2960 nM (active)	5.26 µM (active)	5.26 µM (active)	3320 nM (active)	1.48 µM (active)	11.8 µM (active)	1.18 µM (active)	1.87 µM (active)	0.418 µM (active)	1.48 µM (active)	2.64 µM (active)	5.9 µM (active)		5.26 µM (active)	2.96 µM (active)	5.26 µM (active)	2.35 µM (active)	2.35 µM (active)	
CCc1ccc(C(=O)Nc2cc(CN3CCN(C)CC3)cc(C(F)(F)F)c2)cc1C#Cc1cnc2ccnn2c1	4690 nM (active)	20.9 µM (active)	2.64 µM (active)	8330 nM (active)	14.8 µM (active)	5.26 µM (active)	3.72 µM (active)	16.6 µM (active)	18.7 µM (active)	10.5 µM (active)	18.7 µM (active)	16.6 µM (active)	23.5 µM (active)	16.6 µM (active)	16.6 µM (active)	16.6 µM (active)	6.62 µM (active)	10.5 µM (active)	
CC[C@]12C=CCN3CC[C@@]4(c5cc([C@@]6(C(=O)OC)C[C@H]7C[C@@H](C(C)(F)F)CN(Cc8c6[nH]c6ccccc86)C7)c(OC)cc5N(C)[C@H]4[C@@](O)(C(=O)OC)[C@H]1OC(C)=O)[C@@H]32	1 nM (active)	1.48 µM (active)	0.0372 µM (active)	23.5 nM (active)	0.0074 µM (active)	0.0074 µM (active)		1.48 µM (active)	9.35 µM (active)	0.469 µM (active)	0.469 µM (active)	0.0047 µM (active)	4.69 µM (active)	0.0469 µM (active)	0.148 µM (active)	0.0209 µM (active)		0.0059 µM (active)	
